Test results published in the supplement of paper PMC13380429.

System: Vero E6 infected with SARS-CoV-2
Experiment: inhibition of SARS-CoV-2 cytopathic effect; higher = more antiviral protection, active = above 15
Settings: 48 h

Measured: inhibition of SARS-CoV-2 cytopathic effect

CN1CCN(c2ncc(-c3cc(Cl)cc(Cl)c3Cl)c(N)n2)CC1 [sipatrigine]
inactive: 1 nM -3.16% | 8.33 nM -4.99% | 100 nM -2.74% | 833.33 nM -3.24% | 10000 nM 2.7%

CO[C@@H](C)Cn1c(=O)n(C)c2cnc3ccc(-c4cncc(C(C)(C)O)c4)cc3c21
inactive: 1 nM 0.62% | 8.33 nM 2.32% | 100 nM -0.9% | 833.33 nM -3.02% | 10000 nM -17.6%

Cc1cc(Cl)ccc1OCCCC(=O)NO [droxinostat]
inactive: 1 nM 4.45% | 8.33 nM 1.04% | 100 nM 1.23% | 833.33 nM 1.7% | 10000 nM -3.27%

CN1CCN(C2CCN(C(=O)Nc3cc(Oc4ccc(NC(=O)C5(C(=O)Nc6ccc(F)cc6)CC5)c(F)c4)ccn3)CC2)CC1 [golvatinib]
active: 10000 nM 40.8%
inactive: 1 nM 0.88% | 8.33 nM 0.74% | 100 nM 2.78% | 833.33 nM 5.87%

CC(C)C[C@@H](NC(=O)[C@H](Cc1ccccc1)NC(=O)CNC(=O)[C@@H](C)NC(=O)[C@@H](N)Cc1ccc(O)cc1)C(=O)O
inactive: 1 nM -0.21% | 8.33 nM 3.3% | 100 nM 1.72% | 833.33 nM 2.13% | 10000 nM 0%

Nc1nc2c(ncn2[C@@H]2O[C@H](CO)[C@@H](O)[C@H]2O)c(=O)[nH]1 [guanosine]
inactive: 1 nM -3.19% | 8.33 nM -0.4% | 100 nM -0.7% | 833.33 nM -1.53% | 10000 nM 0.09%

COc1cc2c(cc1OC)-c1cc3nc4ccccc4nc3n1C(C)(C)C2
inactive: 1 nM 2.63% | 8.33 nM 1.86% | 100 nM 1.86% | 833.33 nM -2.74% | 10000 nM -7.6%
